Results from PubChem BioAssay AID1850 (Southern Research Specialized Biocontainment Screening …, 2009).
The campaign covered roughly 310,000 compounds. About 1,000 (0.32%) were called active. These entries were drawn from the full list. Entries with a potency or affinity are not part of this list. Values without a mark were called inactive. No rule for the calls is given here.

Assay: PhoP regulon inhibitors, Salmonella typhi PhoP promoter GFP reporter, confirmatory (AID 1850);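 also: 0% = induced wells with vehicle and 100% = uninduced wells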
Details: fluorescence, 4 h, at 50 µM, active compounds read high

SMILES	inhibition
Cc1ccc(-c2[nH]ncc2/C=N/n2c(COc3ccccc3)nc3ccccc3c2=O)cc1	-8.67%
Cc1nc2ccccc2c(=O)n1/N=C/c1ccccc1O	1.57%
Cc1nc2ccccc2c(=O)n1/N=C/c1cc(Br)cc(Br)c1O	9.81%
Cc1nc2ccccc2c(=O)n1/N=C/c1cn[nH]c1-c1ccccc1	-0.17%
COc1ccc(NC(=O)C2CCCN2C(=O)NCc2ccccc2)cc1 (stereo not given)	-5.86%
CSc1cccc(N2CC(C(=O)N(CC(C)C)c3c(N)n(Cc4ccccc4)c(=O)[nH]c3=O)CC2=O)c1 (stereo not given)	-3.17%
CCOc1ccc(C(=O)Nc2nnc(C(C)C)s2)cc1OCC	-1.68%
COCCN1CCN(C(=O)C2CCC(=O)N(CCc3ccc(Cl)cc3)C2)CC1 (stereo not given)	-4.1%
COc1ccc(Nc2ccnc(Nc3ccc(OC)cc3)n2)cc1	-1.84%
O=C(O)c1cccc(Nc2ccnc(Nc3cccc(C(=O)O)c3)n2)c1	2.42%
Nc1ncnc(Nc2ccc(F)cc2)n1	-3.3%
c1ccc(Nc2cccc(Nc3ccccc3)n2)cc1	6.98%
Cc1c(C(=O)O)oc2ccc(S(=O)(=O)N3CCCCC3C(=O)O)cc12 (stereo not given)	-3.93%
C/C=C/c1ccc(OCC(O)CN2CCCCC2CC)c(OC)c1 (stereo not given)	8.19%
S=C1NC2(CCCCC2)NC12CCCCC2	-9.21%
Cc1sc2nc(SCC(N)=O)n(-c3ccccc3)c(=O)c2c1C	-0.27%
O=C(NNc1nc2ccccc2s1)c1ccc(F)cc1	-6.05%
O=C(NNc1nc2cc3c(cc2s1)OCO3)c1cccc(F)c1	-11.1%
CC(C)(C)c1ccc(S(=O)(=O)NNC(=O)C2CCN(Cc3cccc(F)c3)CC2)cc1	6.86%
C=CCOC(=O)C1=C(C)NC(SCC(=O)Nc2nccs2)=C(C#N)C1c1ccc(Cl)cc1 (stereo not given)	3.36%
c1ccc2c(c1)CC(N1CCCCC1)c1ccccc1S2 (stereo not given)	16.3%
CN1CCN(C2Cc3ccccc3Sc3ccc(Cl)cc32)CC1 (stereo not given)	-13%
O=C1Cc2ccccc2Sc2ccc(Cl)cc21	-8.12%
CC(C)c1ccc2c(c1)C(N1CCNCC1)Cc1ccc(F)cc1S2 (stereo not given)	19.3%

SMILES	inhibition
NC(=O)CCN1CCN(CCOC2Cc3cc(Cl)ccc3Sc3ccccc32)CC1 (stereo not given)	-4.99%
CN1Cc2cccc3c2C(Cc2ccccc2S3)C1 (stereo not given)	-6.53%
CN1CCN(C2Cc3ccccc3Sc3cc(C(F)(F)F)ccc32)CC1 (stereo not given)	2.06%
c1ccc2c(c1)CC(N1CCCCC1)c1ccccc1N2 (stereo not given)	-3.45%
Cc1ccccc1NC(=O)c1ccco1	-6.44%
COc1ccc(/C=C2\CCCC3C2=NC(=S)NC3c2ccc(OC)cc2)cc1 (stereo not given)	-6.47%
COc1ccccc1-c1nc(-c2ccc(Br)cc2)no1	19.9%
CC1CCCCN1CCNC(=O)c1ccc2c(c1)N(Cc1cccc(Cl)c1)C(=O)c1ccccc1S2=O (stereo not given)	-21.9%
Cc1ccc(CNC(=O)C2CC(c3ccc(C(F)(F)F)cc3)=NO2)o1 (stereo not given)	-0.47%
CCCc1cc(C(=O)OC)c(NC(=O)OCC)s1	0.48%
COC(=O)CNC(=O)c1ccc(NS(=O)(=O)c2cc([N+](=O)[O-])ccc2Cl)cc1	-1.71%
CN(C)C(=O)c1ccc(-n2cnc3ccccc3c2=O)cc1	6.15%
Cc1cc(O)c2c(c1)C(=O)c1cc(O)cc(O)c1C2=O	-20.4%
COc1cc(NC(=O)c2cccs2)c(C(=O)OCC(=O)NC(=O)NCc2ccccc2)cc1OC	-3.62%
O=C(COC(=O)c1ccc([N+](=O)[O-])s1)Nc1ccccc1	4.19%
NS(=O)(=O)c1ccc(NC(=O)COC(=O)c2ccc([N+](=O)[O-])s2)cc1	9%
S=c1[nH]nc(COc2ccc(Cl)cc2)n1-c1ccc(Cl)cc1	2.37%
Cc1ccc(N=Nc2ccc(O)c3ncccc23)cc1	-8.35%
Cc1ccccc1N=Nc1ccc(O)c2ncccc12	-0.137%
CCOc1ccc(N(CC(=O)NC2CCCCC2)C(=O)CCC(=O)Nc2cc(C)ccn2)cc1	2.46%
COc1ccc(C(CCN)c2ccc3c(c2)OCO3)cc1 (stereo not given)	-14.2%
COc1ccc(C(CCNCc2ccc(N(C)C)cc2)c2ccccc2)cc1 (stereo not given)	6.13%
Cc1ccccc1OCCN1C(=O)c2ccccc2C1=O	-6.01%
CCCNC(=O)COC(=O)c1ccc(S(=O)(=O)N2CCCCCC2)cc1	-7.39%

SMILES	inhibition
CCCCCCCCCC(=O)N1CCN(c2cc3c(cc2F)c(=O)c(C(=O)O)cn3CC)CC1	-9.96%
CCn1cc(C(=O)O)c(=O)c2cnc(N3CCN(C(=S)Nc4ccccc4)CC3)nc21	7.15%
CCCCCCCC(=O)N1CCN(c2cc3c(cc2F)c(=O)c(C(=O)O)cn3CC)CC1	9.58%
CCCCCCCCC(=O)N1CCN(c2cc3c(cc2F)c(=O)c(C(=O)O)cn3CC)CC1	-9.35%
C=CCNC(=S)N1CCN(c2ncc3c(=O)c(C(=O)O)cn(CC)c3n2)CC1	-7.57%
CCCCCCC(=O)N1CCN(c2cc3c(cc2F)c(=O)c(C(=O)O)cn3CC)CC1	-12.4%
Cn1ccnc1SCC(=O)NC1CCCC1	-6.69%
Cc1cccc2cc(CN(C(=O)c3cccc([N+](=O)[O-])c3)C(C)C)c(=O)[nH]c12	-4.34%
COc1ccc(NC(=O)c2nc3nc(C)cc(C(F)F)n3n2)cc1OC	-3.09%
CC(C)(C)c1ccc(CS(=O)(=O)CC2(O)CCN(C(=O)c3cccc(C(F)(F)F)c3)CC2)cc1	-0.12%
CS(=O)(=O)c1ccc(Cl)c(NC(=O)COC(=O)Cc2c[nH]c3ccccc23)c1	-1.58%
Cc1cc(N(CCO)CCO)ccc1N=Nc1cc(F)ccc1F	22.3%
CCCOc1cccc(C(=O)Nc2cccc3ncccc23)c1	-5.81%
CCOc1ccc(S(=O)(=O)N2CCN(C(=O)c3sccc3C)CC2)cc1	-3.32%
CCCCCCn1cc(C(=O)O)c(=O)c2cc(F)c(N3CCN(C)CC3)cc21	-6.43%
CCOC(=O)c1cn(CC)c2cc(N3CCCCC3)c(F)cc2c1=O	-24.8%
CCCCCCn1cc(C(=O)O)c(=O)c2cc(F)c(N3CCN(C(=O)OCC)CC3)cc21	-8.26%
CCCCNc1nnc(SCC(=O)N2CCN(S(=O)(=O)c3ccc4ccccc4c3)CC2)s1	-3.79%
CC(=O)Nc1cccc(C(=O)OC(C)C(=O)NC2CCCc3ccccc32)c1 (stereo not given)	-2.01%
CCNc1cc(N2CCOCC2)nc(SC)n1	7.57%
Cc1cccc(-c2cc(=O)c(C(=O)O)cn2-c2ccc(F)cc2F)c1	-13.4%
O=C(O)c1cn(C2CCCCC2)c2ccccc2c1=O	2.42%
O=C(O)c1cn(-c2ccc(N3CCCC3)c(F)c2)c2c(F)c(F)c(F)cc2c1=O	-7.01%
CCOC(=O)c1cn(C2CC2)c2c(F)c(NCCCN(C)C)c(F)cc2c1=O	4.81%

SMILES	inhibition
COc1c(F)c(F)cc2c(=O)c(C(=O)O)cn(C3CC3)c12	1.27%
COC(=O)C(c1cc(OC)c(O)c(OC)c1)(N1CCNC(C)C1)C(F)(F)F (stereo not given)	-16.6%
CCOC(=O)c1cn(C2CC2)c2c(F)c(F)c(F)cc2c1=O	5.55%
O=C(Nc1cccnc1)C1CC(c2ccccc2O)=NO1 (stereo not given)	-2.59%
CCNc1nc(NCC)nc(OCCOC(=O)c2ccccc2)n1	-3.56%
COc1cc(CNCCN2CCOCC2)ccc1OCc1ccccc1Cl	8.72%
COc1cccc(C2c3[nH]c4ccccc4c3C[C@H]3C(=O)N(c4ccccc4C(=O)N4CCC(C(=O)O)CC4)C(=O)N23)c1 (stereo not given in full)	-4.46%
O=C(c1cccc(F)c1)N1CCN(C(=O)c2cc3nc(-c4ccco4)cc(C(F)(F)F)n3n2)CC1	-3.4%
COc1cc(NC(=O)Cc2ccc(F)cc2)cc(OC)c1OC	-5.66%
CCOC(=O)Cc1csc(NC(NC(=O)CC)(C(F)(F)F)C(F)(F)F)n1	0.93%
CC1CCCCC1NC(=O)COC(=O)COc1ccccc1Cl (stereo not given)	-4.09%
O=C(CCS(=O)(=O)c1cccc2nonc12)N1CCCc2ccccc21	4.05%
CCOc1ccc(C(=O)Nc2nc(C)c(C(=O)OC)s2)cc1	-11%
CCOc1ccc(S(=O)(=O)N2CN3CCN(C3)C2)cc1	-2.97%
Cc1ccc(S(=O)(=O)N2CN3CCN(C3)C2)cc1	13.8%
Cc1ccc(N2C(=O)c3ccccc3C2=O)cc1	-2.86%
CC(=O)N(c1ccc(Cl)cc1)c1nc(C)cc(C)c1C#N	6.97%
O=C(Nc1ccncc1)Nc1ccncc1	0.03%
O=C(Nc1ccncc1)Nc1ccc(F)c(Cl)c1	14.2%
S=C(NCc1ccncc1)Nc1ccc(Cl)cc1	-0.61%
CCc1ccc(NC(=O)Nc2ccon2)cc1	-5.91%
S=C(NCc1ccc(Cl)cc1)Nc1ccccc1	-8.41%
CCc1ccc(NC(=O)Nc2cnccn2)cc1	-5.86%
